Values without a mark were called inactive. Active and inactive are the calls of the source. The call rests on the fitted dose curve; in most records, active means well fitted curve in the direction sought with a large enough effect in the repeat runs; inconclusive means weak or mixed curves; inactive means flat fitted curve, though single readings scatter.
Test: qHTS assay to test for compound auto fluorescence at 535 nm (green) in HEK293 cells (AID 720680)
Settings: green autofluorescence 485/535 nm; series mostly up to 91.3 µM; fluorescence, % of fluorescein: at the top concentration
From the text: U.S. Tox21 Program National Center for Advancing Translational Sciences [NCATS] NIH Chemical Genomics Center [NCGC] U.S. Environmental Protection Agency [EPA] National Institutes of Environmental Health Sciences [NIEHS] National Toxicology Program [NTP] U.S. Food and Drug Administration [FDA] Tox21 Assay Overview: Compound auto fluorescence often interferes with screening of the compound library against various biological targets and signaling pathways. Some of these compounds may have fluorophoric properties. Such properties may interfere with the assay outputs resulting in false positives and/or negatives. To decrease such complications and ensure the compound activities are relevant in terms of biological response, the Tox21 10K compound library was screened for auto fluorescence. From the fluorophores used as reporter signals in our screening assays, the auto fluorescence equivalencies of compounds against three fluorophores have been evaluated: Triamterene, Fluorescein and Rose Bengal sodium for blue, green and red fluorescence, respectively. The fluorescence intensities were measured using Excitation/Emission wavelengths at 405/460nm, 485/535nm and 540/590nm for blue, green and red labels, respectively. This assay includes the green fluorescence data.
Tox21 Assay Protocol Summary: 2,000 HEK293 cells in 5 uL of culture medium containing 10% dialyzed FBS per well were dispensed into black wall/clear bottom 1536-well plates using a Multidrop Combi Dispenser (Thermo Scientific). The assay plates were incubated for 4-5 hr at 37C to allow cell attachment to the well bottom, followed by the transfer of 23 nL compound or DMSO vehicle by a pintool work station (Kalypsys, San Diego, CA). After the assay plates were incubated overnight at 37C and 5% CO2, fluorescence intensities in the assay plates were measured by an Envision (PerkinElmer, Shelton, CT) plate reader using three labels for measuring blue, green and red fluorescence at […] 460, 535 and 590nm respectively.
On the % scale 0 is the no-effect control and ±100 the full control effect.

Row | SMILES | fluorescence, % of fluorescein | outcome
1 | Cc1cccc(N(C)C(=S)Oc2ccc3c(c2)CCC3)c1 | 0.0451% [at 46 µM] | –
2 | CC(=O)OCC[N+](C)(C)C | 0.28% [at 46 µM] | –
3 | CCCCCCCC/C=C\CCCCCCCCO | 0.0529% | –
4 | CN1C(=O)OC(C)(C)C1=O | – | inactive
5 | C/C=C/C=C/C=O | 0.19% | –
6 | c1cc(N(CC2CO2)CC2CO2)ccc1Cc1ccc(N(CC2CO2)CC2CO2)cc1 (stereo not given) | 0.0214% | –
7 | CCC1(CO)COCOC1 | -0.072% | –
8 | C=CC(=O)[O-].C=CC(=O)[O-].[Zn+2] | -0.0016% | –
9 | CCCCC(CC)CN (stereo not given) | 0.0578% [at 95.7 µM] | –
10 | CCC(C)COC(C)=O (stereo not given) | -0.145% | –
11 | O=C1C(=O)c2ccccc2C(O)=C1C1CCC(c2ccc(Cl)cc2)CC1 (stereo not given) | -0.014% [at 18.6 µM] | –
12 | CC(C)(c1ccccc1)c1ccccc1 | 0.0158% | –
13 | Cc1c(C)c2c(c(C)c1OC(=O)CCC(=O)OCCO)CC[C@@](C)(CCC[C@H](C)CCC[C@H](C)CCCC(C)C)O2 | -0.272% [at 46 µM] | –
14 | COc1cc(C(=O)NC2CCN(C)CC2)ccc1Nc1ncc2c(n1)N(C1CCCC1)CC(F)(F)C(=O)N2C | -0.147% | –
15 | Oc1c(I)cc(I)c2cccnc12 | 0.0667% [at 46 µM] | –
16 | Nc1nc2ccc([N+](=O)[O-])cc2s1 | -0.139% | –
17 | C=C(C)C(=O)OCCOCCOC(=O)C(=C)C | 0.021% | –
18 | C=CCc1ccccc1OCC(O)CNC(C)C (stereo not given) | 0.107% [at 46 µM] | –
19 | C=C(C)CCCC(C)CCO (stereo not given) | -0.0097% | –
20 | Oc1cc2c(cc1O)[C@H]1c3ccc(O)c(O)c3OC[C@@]1(O)C2 | 3.29% [at 95.7 µM] | –

Row | SMILES | fluorescence, % of fluorescein | outcome
21 | COc1cc(C(=O)NCCCCCC(=O)O)cc(OC)c1OC | -0.0139% [at 46 µM] | –
22 | c1ccc(C[n+]2cccc3ccccc32)cc1 | 0.0396% | –
23 | CC(=O)OCC(=O)NCCCOc1cccc(CN2CCCCC2)c1 | – | inactive
24 | CCCCCCC(C)(C)C(=O)O | 0.1% | –
25 | Cc1cscn1 | 0.0232% | –
26 | CC(C)C=O | -0.147% [at 95.7 µM] | –
27 | CCCCCC#CC(=O)OC | 0.0437% | –
28 | CO/N=C(/C(=O)N[C@@H]1C(=O)N2C(C(=O)O)=C(COC(N)=O)CS[C@H]12)c1ccco1 | – | inactive
29 | O=C(OC(=O)c1ccccc1)c1ccccc1 | 0.0253% [at 95.7 µM] | –
30 | CCCCCCCCN | -0.0481% | –
31 | CC(=O)[C@H]1[C@H](C#N)C[C@H]2[C@@H]3CC=C4C[C@@H](O)CC[C@]4(C)[C@H]3CC[C@@]21C | -0.0319% | –
32 | CCOc1cccc(-n2cc(C(=O)N3CCN(c4cc(C(=O)O)c5ccccc5c4)CC3)nc2-c2ccc(C)cc2)c1 | -0.0984% | –
33 | C=CC(C)(CCC=C(C)C)OC(=O)CC(C)C (stereo not given) | -0.0493% | –
34 | CCOC(=O)c1ccc(I)cc1 | 4.7e-05% | –
35 | CCCCCCCCCCC(=O)O | 0.0775% [at 95.7 µM] | –
36 | CCOc1ccc(Cc2nccc3cc(OCC)c(OCC)cc23)cc1OCC | -0.066% [at 18.6 µM] | –
37 | NC1[C@H]2CN(c3nc4c(cc3F)c(=O)c(C(=O)O)cn4-c3ccc(F)cc3F)C[C@@H]12 (stereo not given in full) | -0.0084% [at 46 µM] | –
38 | Oc1ccc(Cl)c2cccnc12 | -0.0422% [at 46 µM] | –
39 | O=C(Cn1ccnc1[N+](=O)[O-])NCCO | 0.0474% [at 46 µM] | –
40 | C[C@]12CC[C@@H]3c4ccc(O)cc4CC[C@H]3[C@@H]1CC[C@@H]2OC(=O)CCC1CCCC1 | – | inactive
